Inhibition data for 40 molecules are collected here from ChEMBL document CHEMBL4513135, “CO-ADD screening of IQOG CSIS (Spain) compounds”.

The structures appear in SMILES notation. Several values for one entry are separate records, joined by “and”; a condition that tells them apart may be missing. Identical values can stand only once. Entries with a potency or affinity are not part of this list.

One test deals with Staphylococcus aureus. The note with it: Concentration 32 ug.mL-1, ASSAY_TEST Inhibition of Bacterial Growth, detection method Absorption (OD600), MEDIA CAMHB, plate type 384well, NBS, CORNING #3640, time 18 hr.
A further test has as its system Escherichia coli. The note with it: Concentration 32 ug.mL-1, ASSAY_TEST Inhibition of Bacterial Growth, detection method Absorption (OD600), MEDIA CAMHB, plate type 384well, NBS, CORNING #3640, time 18 hr.

Regarding `N#Cc1cc(C#N)c(NCc2ccccc2)nc1N`, the Inhibition is listed as 27.12% in the test on Staphylococcus aureus and -14.28% in the test with Escherichia coli.
Turning to `COc1ccc(CNNC(=O)c2cc3ccccc3[nH]2)cc1`, the Inhibition in the test with Staphylococcus aureus is 2.37%; in the test with Escherichia coli, -1.53%.
As for `NOC(=O)C1CCN(Cc2ccccc2)CC1`, the Inhibition in the test with Staphylococcus aureus is 21.2%; in the test on Escherichia coli it was 1.52%.
With `COc1ccc2nc(Cl)c(C=O)cc2c1`, the Inhibition in the test with Staphylococcus aureus (32 ug/mL) is 19.77% and 20.88%; with Escherichia coli (32 ug/mL) it was 18.53% and 18.96%.
For the molecule `N#Cc1c(-c2ccccc2)c2ccc3ccccc3c2oc1=O`, the Inhibition is on record as 33.43% in the test on Staphylococcus aureus and -8.95% in the test on Escherichia coli.
Taken in the same sequence, the figures for `C#CCN(C)c1nc(NCC2CCN(Cc3ccccc3)CC2)c(C#N)c(-c2ccccc2)c1C#N` were 6.97% and -2.4%.
Taken in the same sequence, the figures for `O[C@H]1CC[C@H](NCc2ccccc2)CC1` were 21.55% and -7.34%.
The like results for `N#Cc1c(N)nc(Cl)c(C#N)c1-c1ccccc1` were, in that order, 17.3% and 12.56%.
For the molecule `N#C/C(=C\c1ccccc1)C(=O)c1ccccc1`, the Inhibition with Staphylococcus aureus was 10.5%; in the test on Escherichia coli, 8.34%.
As for `C=C1CN(C)c2c(C#N)cc(C#N)c(=N)n21`, the Inhibition is 13.03% with Staphylococcus aureus and -14.43% with Escherichia coli.
Turning to `CN1C/C(=C\Cl)n2c1c(C#N)cc(C#N)c2=O`, the results for the Inhibition in the test on Staphylococcus aureus and in the test with Escherichia coli were 23.22% and -15.97%, respectively.
The like results for `O=C1OC(c2ccccc2)=NC12CC2c1ccc([N+](=O)[O-])cc1` (stereo not given) were, in that order, 9.12% and 5.57%.
Taken in the same sequence, the figures for `NNC(=O)Cc1c[nH]c2ccccc12` were 10.37% and 13.76%.
The like results for `COc1ccc2cc(C3C4=C(CC(C)(C)CC4=O)Oc4nc5c(c(N)c43)CCCCC5)c(Cl)nc2c1` (stereo not given) were, in that order, 27.31% and 12.92%.
As for `COc1nc(NC(C)=O)c(C#N)c(-c2ccccc2)c1C#N`, the figures for the Inhibition in the test with Staphylococcus aureus and in the test on Escherichia coli were 21.1% and -7.58%, respectively.
As for `COc1ccc(C=C2N=C(c3ccccc3)SC2=O)cc1`, the Inhibition in the test on Staphylococcus aureus stood at 12.36%; in the test with Escherichia coli, 7.03%.
As for `CC1Cc2c(Br)nc3nc4c(c(N)c3c2NC1=O)CCCC4` (stereo not given), the Inhibition in the test on Staphylococcus aureus was 27.55%; with Escherichia coli it was -12.78%.
Taken in the same sequence, the figures for `CC(=O)n1cc(/C=C2\N=C(c3ccccc3)OC2=O)c2ccccc21` were 15.78% and 15.77%.
As to `Cc1cc(Br)cc(C)c1NC=C(C#N)C#N`, the Inhibition worked out at 7.73% in the test with Staphylococcus aureus and 12.6% with Escherichia coli.
`CC(C)(C)OC(=O)Nc1ccccn1`: the values for the Inhibition with Staphylococcus aureus and with Escherichia coli were 38.41% and -0.38%, respectively.
With `Nc1c2c(nc3c1C(c1ccc([N+](=O)[O-])cc1)c1ccc4ccccc4c1O3)CCCC2` (stereo not given), the results for the Inhibition in the test on Staphylococcus aureus and in the test with Escherichia coli were -9.37% and -12.22%, respectively.
The like results for `N#CC1=C(Cl)Oc2c(ccc3ccccc23)C1c1ccccc1[N+](=O)[O-]` (stereo not given) were, in that order, 15.73% and -14.23%.
Taken in the same sequence, the figures for `OCc1c(-c2ccc(Br)cc2)nc2ccccn12` were 6.46% and 0.77%.
The like results for `O=C1NC(=S)N/C1=C\c1c[nH]c2ccccc12` were, in that order, 7.26% and 6.43%.
Regarding `Cc1nc2c(cc1C#N)c(N)nn2C`, the results for the Inhibition in the test with Staphylococcus aureus and with Escherichia coli were 30.49% and 0.08%, respectively.
Taken in the same sequence, the figures for `N#Cc1cc(C#N)c(NCCO)nc1N` were 40.77% and -7.55%.
Taken in the same sequence, the figures for `Cc1[nH]c2ccc(OCc3ccccc3)cc2c1C(=O)NN` were 3.15% and -5.77%.
Regarding `CC/C(C)=N/NC(=O)Cc1c[nH]c2ccccc12`, the Inhibition in the test on Staphylococcus aureus is on record as -7.02%; in the test with Escherichia coli, -3.01%.
For `C#CCN1CCc2nc3nc(N(C)C)c(C#N)cc3c(N)c2C1`, the Inhibition is listed as 32.37% with Staphylococcus aureus and -3.45% with Escherichia coli.
The like results for `Cc1ccc2nc(Cl)c(/C=N/OCc3ccccc3)cc2c1` were, in that order, 31.42% and 20.1%.
The like results for `N#CC1(Br)C(=NBr)Oc2ccc3ccccc3c2C1c1ccc([N+](=O)[O-])cc1` (stereo not given) were, in that order, 17.16% and -19.01%.
Turning to `C#CCNc1nc(NC2CCN(Cc3ccccc3)CC2)c(C#N)cc1C#N.Cl`, the Inhibition is recorded as -1.55% with Staphylococcus aureus and -6.24% in the test on Escherichia coli.
Taken in the same sequence, the figures for `O=C(O)c1c[nH]c2ccccc12` were -3.47% and -2.29%.
For the molecule `Cl.ClCCCC1CCNCC1`, the values for the Inhibition in the test with Staphylococcus aureus and in the test with Escherichia coli were 28.57% and 19.24%, respectively.
As to `CC(=O)N1CC(=O)NC1=S`, the Inhibition in the test with Staphylococcus aureus was determined as 18.21%; in the test on Escherichia coli, 15.12%.
Taken in the same sequence, the figures for `CC(C)(C)OC(=O)Nc1ncccc1Br` were 38.27% and -5.45%.
Consider `CS(=O)(=O)O[C@H]1CC[C@H](OS(C)(=O)=O)CC1`, for which the results for the Inhibition in the test with Staphylococcus aureus and with Escherichia coli were 29.12% and -5.59%, respectively.
The like results for `Cc1ccc(C(O)SNNc2ncnc3c2cnn3-c2ccccc2)cc1` (stereo not given) were, in that order, 13.51% and 11.76%.
As for `Cc1ccc(C(O)SNNc2ncnc3c2c(C)nn3-c2ccccc2)cc1` (stereo not given), the Inhibition is listed as 5.38% in the test with Staphylococcus aureus and 11.97% in the test on Escherichia coli.
Turning to `N#CC1(Br)C(=NBr)Oc2ccc3ccccc3c2C1c1cccc([N+](=O)[O-])c1` (stereo not given), the results for the Inhibition in the test with Staphylococcus aureus and with Escherichia coli were 29.27% and -20.79%, respectively.

As usually defined, the Inhibition is the change of the read-out against control, counted positive when it falls.
